Hit rate of the full screen: of about 5,500 compounds, about 2,000 (36%) were called active. Another 18% or so got no clear call; they are omitted. Cut-off read from the data, not from the text of the source: active = normalized growth mostly below about 0.91 (no sharp cut-off); inconclusive = no clear call, values can overlap the other calls; inactive = mostly above about 0.92. The list shows a part of the results.
Assay: chemical genetic growth profiling, strain panel (AID 1159580);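 note: tested at 20 µM; growth read once vehicle control cultures reached saturation at 30 °C; 1 = growth at the plate median or of vehicle wells; lower values mean less growth of the strain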
Conditions: S. cerevisiae deletion strains, growth OD

Measured: normalized growth

CC(=O)N[C@H](C(=O)O)C(C)(C)SN=O
inactive: locus YAL013W, strain DEP1, hits give low values 1.01 | locus YAL040C, strain CLN3, hits give low values 1.01 | locus YCL061C, strain MRC1 (second series), hits give low values 1.01 | locus YDR363W, strain ESC2, hits give low values 0.989 | locus YER002W, strain NOP16, hits give low values 1.01 | locus YGR078C, strain PAC10, hits give low values 1.02 | locus YGR229C, strain SMI1, hits give low values 1 | locus YMR307W, strain GAS1, hits give low values 0.987 | locus YNL128W, strain TEP1, hits give low values 0.998 | locus YNL153C, strain GIM3, hits give low values 1.02 | locus YNL175C, strain NOP13, hits give low values 1.01 | locus YNL197C, strain WHI3, hits give low values 1.01 | locus YNL224C, strain SQS1, hits give low values 1.02 | locus YNL322C, strain KRE1, hits give low values 1.01 | locus YOR083W, strain WHI5 (second series), hits give low values 1.02 | locus YPL241C, strain CIN2, hits give low values 1.01
